Several values for one entry are separate records, joined by “and”; a condition that tells them apart may be missing. Identical values can stand only once. Inconclusive results are not listed. Activity calls are given as the source filed them. Unless noted, calls follow the shape of the dose curve; as a rule, active = well fitted curve in the direction sought with a large enough effect; inconclusive = small, poorly fitted or top-dose-only effect, or another doubt; inactive = no such curve, though single readings can be large; an effect the other way counts as inactive or inconclusive.
Experiments:
[1] = target: Glucocorticoid receptor (Homo sapiens) (UniProt P04150); test: qHTS assay for small molecule agonists of glucocorticoid receptor signaling (AID 588532; active = well fitted curve in the direction sought with a large enough effect in the signal ratio, with a control signal flat; the % refers to the signal ratio;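 also: 100% = dexamethasone at 0.1 µM and 0% = DMSO only wells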); conditions: HeLa MMTV-bla, beta-lactamase ratio, agonist, 18 h; stronger effect = higher value; percent of dexamethasone control, DMSO zero
Sequence of Glucocorticoid receptor (Homo sapiens) (P04150 whole entry, looked up): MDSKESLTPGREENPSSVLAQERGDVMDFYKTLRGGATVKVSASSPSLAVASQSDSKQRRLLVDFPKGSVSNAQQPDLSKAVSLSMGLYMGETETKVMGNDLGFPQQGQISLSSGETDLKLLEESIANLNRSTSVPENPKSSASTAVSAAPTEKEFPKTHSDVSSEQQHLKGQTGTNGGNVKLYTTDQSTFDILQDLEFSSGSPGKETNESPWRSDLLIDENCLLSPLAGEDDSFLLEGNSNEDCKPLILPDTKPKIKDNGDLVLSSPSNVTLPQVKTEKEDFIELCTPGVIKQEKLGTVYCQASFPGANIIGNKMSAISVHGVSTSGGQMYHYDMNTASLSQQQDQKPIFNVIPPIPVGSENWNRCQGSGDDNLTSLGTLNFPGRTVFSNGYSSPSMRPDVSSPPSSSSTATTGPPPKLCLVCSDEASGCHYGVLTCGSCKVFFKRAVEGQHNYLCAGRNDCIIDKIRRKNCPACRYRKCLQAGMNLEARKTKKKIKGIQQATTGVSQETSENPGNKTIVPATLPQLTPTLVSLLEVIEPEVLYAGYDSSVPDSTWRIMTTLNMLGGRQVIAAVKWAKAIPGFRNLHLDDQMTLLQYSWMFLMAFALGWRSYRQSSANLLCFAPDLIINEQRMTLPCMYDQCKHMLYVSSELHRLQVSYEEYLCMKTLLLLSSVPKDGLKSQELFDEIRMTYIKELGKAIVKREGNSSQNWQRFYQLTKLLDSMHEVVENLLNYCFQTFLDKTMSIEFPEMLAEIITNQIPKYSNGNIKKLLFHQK
How it was run: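 HeLa GRE-bla reporter cells; 18 h compound exposure at 37 C; 2 h CCF4 loading at room temperature; fluorescence at 460 and 530 nm; EC50 by Hill equation.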

[2] = target: Glucocorticoid receptor (Homo sapiens) (UniProt P04150); test: qHTS assay for small molecule antagonists of glucocorticoid receptor signaling (AID 588533; active = well fitted inhibition curve with a large enough effect in the signal ratio, with a control signal flat, not every such curve was filed as active; the % refers to the signal ratio;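 also: cells stimulated with 2 nM dexamethasone as agonist; % is scaled to controls: 0 for no effect and ±100 for the full control effect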); conditions: HeLa MMTV-bla, GRE beta-lactamase ratio, antagonist mode, 18 h; series mostly up to 76.8 µM
How it was run: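 Antagonist-mode qHTS: compound titrations added to GRE-bla HeLa cells, then dexamethasone 2 nM final; 18 h, 37 C. CCF4 FRET fluorescence normalized to dexamethasone and DMSO; IC50 from Hill fit.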

[3] = qHTS assay for small molecule antagonists of peroxisome proliferator-activated receptor delta signaling (AID 588535; active = well fitted inhibition curve with a large enough effect in the signal ratio, with a control signal flat, not every such curve was filed as active; the % refers to the signal ratio;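 as to max response: cells co-treated with a PPAR-delta agonist as stimulator during compound exposure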); conditions: HEK293T PPARd-UAS-bla, beta-lactamase FRET ratio, 18 h; 460 nm channel
How it was run: (§1)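 Cells were seeded at 4000 per well in assay medium containing 2% charcoal/dextran FBS and held 5 hrs at 37 C. Compounds were then added for 18 hrs. CCF4 substrate was applied for 2 hrs at room temperature before fluorescence reading.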

[4] = target: Peroxisome proliferator-activated receptor delta (Homo sapiens) (UniProt Q03181); test: as above; conditions: HEK293T PPARd-UAS-bla, beta-lactamase FRET ratio, 18 h; series mostly up to 76.7 µM
Sequence of Peroxisome proliferator-activated receptor delta (Homo sapiens) (Q03181 whole entry, looked up): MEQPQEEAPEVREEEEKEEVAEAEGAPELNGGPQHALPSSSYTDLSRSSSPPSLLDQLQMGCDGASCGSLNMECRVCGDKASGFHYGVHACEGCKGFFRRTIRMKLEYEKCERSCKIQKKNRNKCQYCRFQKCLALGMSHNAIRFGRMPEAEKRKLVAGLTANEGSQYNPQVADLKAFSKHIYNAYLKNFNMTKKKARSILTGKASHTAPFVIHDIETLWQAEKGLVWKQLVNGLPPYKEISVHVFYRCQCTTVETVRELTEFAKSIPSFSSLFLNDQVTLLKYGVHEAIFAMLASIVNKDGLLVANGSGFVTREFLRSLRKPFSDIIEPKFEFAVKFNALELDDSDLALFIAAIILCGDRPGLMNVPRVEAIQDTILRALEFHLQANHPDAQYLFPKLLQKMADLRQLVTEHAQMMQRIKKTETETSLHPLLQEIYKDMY
How it was run: as §1

[5] = target: Peroxisome proliferator-activated receptor gamma (Homo sapiens) (UniProt P37231); test: qHTS assay for small molecule agonists of peroxisome proliferator-activated receptor gamma signaling (AID 588536; active = well fitted curve in the direction sought with a large enough effect in the signal ratio, with a control signal flat, not every such curve was filed as active; the % refers to the signal ratio;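 also: 0% = DMSO basal wells and 100% = rosiglitazone at 2 µM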); conditions: HEK293 PPARg-UAS-bla, beta-lactamase ratio, 16 h, percent of rosiglitazone response, DMSO as zero; series mostly up to 76.7 µM
Sequence of Peroxisome proliferator-activated receptor gamma (Homo sapiens) (P37231 whole entry, looked up): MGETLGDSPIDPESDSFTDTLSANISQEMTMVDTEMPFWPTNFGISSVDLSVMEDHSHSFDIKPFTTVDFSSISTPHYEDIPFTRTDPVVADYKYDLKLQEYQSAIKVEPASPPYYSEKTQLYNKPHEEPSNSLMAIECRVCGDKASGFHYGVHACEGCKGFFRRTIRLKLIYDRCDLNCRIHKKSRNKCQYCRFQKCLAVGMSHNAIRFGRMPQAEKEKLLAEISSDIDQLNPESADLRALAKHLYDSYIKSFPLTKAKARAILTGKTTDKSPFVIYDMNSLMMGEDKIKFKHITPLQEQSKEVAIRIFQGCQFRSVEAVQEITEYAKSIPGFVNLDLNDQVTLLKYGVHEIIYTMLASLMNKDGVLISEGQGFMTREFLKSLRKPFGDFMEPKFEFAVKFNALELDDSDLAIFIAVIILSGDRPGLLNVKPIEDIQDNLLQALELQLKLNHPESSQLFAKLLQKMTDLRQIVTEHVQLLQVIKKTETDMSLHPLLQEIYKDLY
How it was run: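 Ratiometric blue/green fluorescence (405 nm excitation; 460 and 530 nm emission) from CCF4-loaded HEK293 reporter cells serves as signal. Exposure to test compounds lasts 16 h at 37 C in medium containing 1% charcoal/dextran-treated serum.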

[6] = target: Vitamin D3 receptor (Homo sapiens) (UniProt P11473); test: qHTS assay for small molecule agonists of vitamin D receptor signaling (AID 588543; calls by dose curve;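 also: 0% = DMSO basal and 100% = reference agonist control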); conditions: HEK293T VDR-UAS-bla, beta-lactamase ratio, 16 h; series mostly up to 76.8 µM
Sequence of Vitamin D3 receptor (Homo sapiens) (P11473 whole entry, looked up): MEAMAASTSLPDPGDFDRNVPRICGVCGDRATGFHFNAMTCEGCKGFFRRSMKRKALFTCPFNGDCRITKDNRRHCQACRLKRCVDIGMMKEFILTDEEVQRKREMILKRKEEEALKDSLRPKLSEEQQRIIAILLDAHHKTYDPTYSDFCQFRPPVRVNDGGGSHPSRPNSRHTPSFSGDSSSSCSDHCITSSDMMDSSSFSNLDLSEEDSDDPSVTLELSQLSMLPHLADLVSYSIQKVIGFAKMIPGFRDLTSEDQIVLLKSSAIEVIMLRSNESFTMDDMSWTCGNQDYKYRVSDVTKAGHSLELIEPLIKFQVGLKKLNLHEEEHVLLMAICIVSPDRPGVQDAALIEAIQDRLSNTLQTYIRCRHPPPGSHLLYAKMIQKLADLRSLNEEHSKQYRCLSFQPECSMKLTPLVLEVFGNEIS
How it was run: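 Measured: β-lactamase reporter activity (CCF4, 405 nm excitation, 460/530 nm emission) in HEK293T VDR-UAS-bla cells after 16 h compound exposure at 37 °C. Normalization against 50 nM 1α,25-dihydroxyvitamin D3 and DMSO; Hill-fit EC50.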

[7] = qHTS assay for small molecule agonists of retinoid X receptor alpha signaling (AID 588544; calls by dose curve;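 as to activation: 0% = DMSO basal wells and 100% = reference agonist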); conditions: HEK293T RXRa-UAS-bla, beta-lactamase reporter, 18 h; 530 nm emission
[8] = target: Retinoic acid receptor RXR-alpha (Homo sapiens) (UniProt P19793); test: as above; conditions: HEK293T RXRa-UAS-bla, beta-lactamase reporter, 18 h; series mostly up to 76.7 µM
Sequence of Retinoic acid receptor RXR-alpha (Homo sapiens) (P19793 whole entry, looked up): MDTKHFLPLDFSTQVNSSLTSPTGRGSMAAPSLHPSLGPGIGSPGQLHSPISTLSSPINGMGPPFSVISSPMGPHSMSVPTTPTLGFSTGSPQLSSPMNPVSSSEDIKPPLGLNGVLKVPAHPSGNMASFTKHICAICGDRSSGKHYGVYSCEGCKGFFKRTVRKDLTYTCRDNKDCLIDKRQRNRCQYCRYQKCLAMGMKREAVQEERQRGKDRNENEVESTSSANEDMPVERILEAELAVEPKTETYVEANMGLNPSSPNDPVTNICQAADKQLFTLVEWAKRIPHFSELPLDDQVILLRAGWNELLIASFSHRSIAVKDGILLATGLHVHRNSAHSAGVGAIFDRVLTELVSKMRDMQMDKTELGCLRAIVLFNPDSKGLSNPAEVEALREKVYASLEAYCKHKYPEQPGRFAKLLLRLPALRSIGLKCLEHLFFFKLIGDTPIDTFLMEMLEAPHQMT

[9] = target: Thyroid hormone receptor beta (Homo sapiens) (UniProt P10828); test: qHTS assay for small molecule agonists of thyroid hormone receptor beta signaling (AID 588545; calls by dose curve;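 also: 0% = DMSO only and 100% = 10 nM T3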); conditions: TR-UAS-bla GripTite HEK 293, beta-lactamase ratio, agonist mode, 18 h; series mostly up to 76.7 µM
Sequence of Thyroid hormone receptor beta (Homo sapiens) (P10828 whole entry, looked up): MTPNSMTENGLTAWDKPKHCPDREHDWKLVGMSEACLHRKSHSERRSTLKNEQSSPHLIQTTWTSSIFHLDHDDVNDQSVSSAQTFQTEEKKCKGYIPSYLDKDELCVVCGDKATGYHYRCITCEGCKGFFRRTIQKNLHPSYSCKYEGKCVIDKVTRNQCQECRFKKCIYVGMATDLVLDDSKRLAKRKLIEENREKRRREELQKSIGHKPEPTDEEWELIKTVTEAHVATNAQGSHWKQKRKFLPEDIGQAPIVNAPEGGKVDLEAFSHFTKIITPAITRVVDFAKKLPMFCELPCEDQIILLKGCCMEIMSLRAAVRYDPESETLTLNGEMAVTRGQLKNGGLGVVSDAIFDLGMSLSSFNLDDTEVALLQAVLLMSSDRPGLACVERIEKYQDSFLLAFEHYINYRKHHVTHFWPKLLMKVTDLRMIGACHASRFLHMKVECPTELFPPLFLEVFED
How it was run: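 Stimulation of a TR-driven beta-lactamase reporter was quantified in GripTite HEK 293 cells. Compound series ran for 18 hrs; curves were normalized to T3 and DMSO controls and fitted to yield EC50.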

[10] = qHTS assay for small molecule antagonists of retinoid X receptor alpha signaling (AID 588546; active = well fitted inhibition curve with a large enough effect in the signal ratio, with a control signal flat, not every such curve was filed as active; the % refers to the signal ratio;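 also: cells stimulated with 9-cis-retinoic acid as agonist; % is scaled to controls: 0 for no effect and ±100 for the full control effect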); conditions: HEK293T RXRa-UAS-bla, beta-lactamase ratio, antagonist mode; measured here: W530 green channel, cytotoxicity proxy
How it was run: (§2)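 Beta-lactamase reporter inhibition, read as CCF4 fluorescence ratio (ex 405, em 460/530 nm) after 2 h at RT. HEK293T UAS-bla cells, 2500/well, were stimulated with 9-cis-RA at 500 or 100 nM final alongside test compound for 18 h at 37 C.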

[11] = target: Retinoic acid receptor RXR-alpha (Homo sapiens) (UniProt P19793); test: as above; conditions: HEK293T RXRa-UAS-bla, beta-lactamase ratio, antagonist mode
How it was run: as §2

[12] = qHTS assay for small molecule activators of the p53 signaling pathway (AID 651743; active = well fitted activation curve with a large enough effect in the signal ratio, not every such curve was filed as active; the % refers to the signal ratio; also: % of control where 0% means no effect); conditions: HCT-116 p53RE-bla, beta-lactamase FRET ratio, 16 h; activation: stronger effect = higher value
How it was run: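 HCT-116 p53RE-bla, 4,000 cells/well; 5 h settle; cpd/DMSO 16 h, 37 C; LiveBLAzer B/G 2 h RT; fluorescence intensity.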

[13] = qHTS assay for environmental chemicals that activate the Aryl hydrocarbon Receptor (AhR) signaling pathway (AID 651777); conditions: 1A2-DRE human hepatoma cells, luciferase, 24 h; activation: stronger effect = higher value; also: % of control where 0% means no effect; nearly all actives have a fitted effect of over 15% in size
How it was run: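 Following a 24 hr incubation with test chemicals at 37 C and 5% CO2, 1A2-DRE human hepatoma cells received One-Glo reagent; after 30 min at room temperature, luciferase output reflected CYP1A2 induction via AhR.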

[14] = target: Peroxisome proliferator-activated receptor alpha (Homo sapiens) (UniProt Q07869); test: qHTS assay for small molecule agonists of the peroxisome proliferator-activated receptor alpha (PPARalpha) signaling pathway (AID 651778); conditions: PathHunter PPARalpha complementation, chemiluminescence, 6 h; max response: stronger effect = higher value; also: % of control where 0% means no effect
Sequence of Peroxisome proliferator-activated receptor alpha (Homo sapiens) (Q07869 whole entry, looked up, the tested form may be a part): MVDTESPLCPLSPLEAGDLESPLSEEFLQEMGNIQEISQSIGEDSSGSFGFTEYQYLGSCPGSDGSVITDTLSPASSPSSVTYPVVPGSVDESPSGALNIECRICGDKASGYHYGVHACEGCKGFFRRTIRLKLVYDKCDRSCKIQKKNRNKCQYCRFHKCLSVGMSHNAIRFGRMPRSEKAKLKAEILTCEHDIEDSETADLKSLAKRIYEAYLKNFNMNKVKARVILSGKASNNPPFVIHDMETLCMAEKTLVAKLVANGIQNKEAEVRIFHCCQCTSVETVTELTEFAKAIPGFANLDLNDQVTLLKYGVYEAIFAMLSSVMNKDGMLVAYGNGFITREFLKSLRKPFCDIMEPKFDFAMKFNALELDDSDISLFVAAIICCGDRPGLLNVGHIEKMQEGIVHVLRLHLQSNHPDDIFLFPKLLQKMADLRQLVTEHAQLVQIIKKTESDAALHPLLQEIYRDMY
How it was run: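 Enzyme-fragment complementation assay in which ligand-bound PPARalpha translocates and forms an active enzyme that generates chemiluminescence. Cells were plated overnight, exposed to compound for 6 hr at 37 C, and then given detection reagent for 60 min at room temperature.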

[15] = qHTS assay for small molecule agonists of the antioxidant response element (ARE) signaling pathway measured by Nrf2-dependant transcriptional activity (AID 720636; active = well fitted curve in the direction sought with a large enough effect in the repeat runs; an effect the other way counts as inactive or inconclusive;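 also: HepG2 cells with an ARE-driven luciferase reporter; % of control where 0% means no effect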); conditions: ARE-luc HepG2, Nrf2 luciferase reporter, 16 h; series mostly up to 92.4 µM
How it was run: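 ONE-Glo luminescence, read 30 min after reagent addition at room temperature, reflected ARE reporter activity in HepG2 cells that had been incubated with compound for 16 hr at 37 C in 1% dialyzed FBS.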

[16] = qHTS assay for small molecule agonists of the antioxidant response element (ARE) signaling pathway measured by Nrf2-dependant transcriptional activity - cell viability counter screen (AID 720653; active = well fitted curve in the direction sought with a large enough effect in the repeat runs; an effect the other way counts as inactive or inconclusive; also: % is scaled to controls: 0 for no effect and ±100 for the full control effect); conditions: ARE-bla HepG2 viability, CellTiter-Glo ATP luminescence, 16 h; max response: stronger effect = lower value
How it was run: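 ARE-bla HepG2 cells treated with compounds for 16 h at 37C; this counter screen measures viability as intracellular ATP by CellTiter-Glo luminescence after 30 min at room temperature.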

[17] = qHTS assay for cell viability of HEK293 cells (AID 743288); conditions: ATP luminescence (CellTiter-Glo), 18 h; max response: stronger effect = lower value; also: % is scaled to controls: 0 for no effect and ±100 for the full control effect; nearly all actives have a fitted effect of over 50% in size
How it was run: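 Luminescent ATP quantitation served as the viability read-out. Cells (parental HEK293, 2,000/well) received compounds after at least 5 h at 37 C and were exposed for 18 h before a 30 min room-temperature reagent step.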

[18] = target: Nuclear receptor subfamily 1 group I member 2 (Rattus norvegicus) (UniProt Q9R1A7); test: qHTS assay for small molecule activators of the rat pregnane X receptor (rPXR) signaling pathway (AID 651751; call rule not given here; also: 0% is about no effect); conditions: rPXR reporter cells, luciferase (One-Glo), 24 h
Sequence of Nuclear receptor subfamily 1 group I member 2 (Rattus norvegicus) (Q9R1A7 whole entry, looked up): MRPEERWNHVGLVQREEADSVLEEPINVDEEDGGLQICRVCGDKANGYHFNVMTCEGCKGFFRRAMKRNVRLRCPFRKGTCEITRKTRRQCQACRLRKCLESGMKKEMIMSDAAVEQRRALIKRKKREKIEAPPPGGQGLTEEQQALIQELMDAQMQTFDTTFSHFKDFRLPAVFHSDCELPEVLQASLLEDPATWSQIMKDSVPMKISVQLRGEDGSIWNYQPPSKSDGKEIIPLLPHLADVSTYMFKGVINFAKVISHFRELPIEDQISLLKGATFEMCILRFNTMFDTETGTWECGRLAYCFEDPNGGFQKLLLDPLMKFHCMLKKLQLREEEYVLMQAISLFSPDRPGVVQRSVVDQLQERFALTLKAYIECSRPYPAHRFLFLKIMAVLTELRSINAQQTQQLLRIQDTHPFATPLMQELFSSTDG

[19] = qHTS assay for small molecule activators of the human pregnane X receptor (PXR) signaling pathway (AID 720659; call rule not given here; also: 0% is about no effect); conditions: DPX-2 HepG2 CYP3A4-luciferase, 24 h; series mostly up to 92.3 µM
[20] = qHTS assay for cell viability of the p53RE-bla HCT-116 cell line (AID 743292); conditions: p53RE-bla HCT-116 viability, ATP luminescence, 16 h; series mostly up to 95 µM; also: % is scaled to controls: 0 for no effect and ±100 for the full control effect; nearly all actives have a fitted effect of over 55% in size
How it was run: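 After plating at 4,000 cells per well and a 5 h rest at 37 C, HCT-116 cells carrying p53RE-bla received test chemicals in DMSO. Sixteen hours later at 37 C, CellTiter-Glo was added and luminescence recorded following 30 min at room temperature.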

| Structure (SMILES) | activation [1] | Potency [2] | max response [3] | Potency [4] | outcome [5] | outcome [6] | max response [7] | Potency [8] | Potency [9] | max response [10] | max response [11] | activation [12] | activation [13] | max response [14] | Potency [15] | max response [16] | max response [17] | max response [18] | outcome [19] | Potency [20] |
| --- | --- | --- | --- | --- | --- | --- | --- | --- | --- | --- | --- | --- | --- | --- | --- | --- | --- | --- | --- | --- |
| CCOCCOCCOC(C)=O | -7.35% (inactive) | inactive | 31.4% | inactive | inactive | inactive | 0.881% | inactive | inactive | -12.8% | 7.1% (inactive) | 1.91% (inactive) | -0.223% (inactive) | 0.0175% (inactive) | inactive | 2.87% (inactive) | 0.368% (inactive) | 0.7% (inactive) | inactive |  |
| C=CCOC(=O)CC(C)C | 0.929% (inactive) | inactive | 13% | inactive | inactive | inactive | -1.51% | inactive | inactive | -12.5% | 1.64% (inactive) |  | -1.24% (inactive) | -0.161% (inactive) | inactive | -7.46% (inactive) | -9.09% (inactive) | -1.76% (inactive) | inactive | inactive |
| CN(C)CCOCCN(C)C | 11.4% (inactive) | inactive | 2.82% | inactive | inactive | inactive | 1.75% | inactive | inactive | -5.51% | -8.75% (inactive) | -2.29% (inactive) | -2.36% (inactive) | -0.21% (inactive) | inactive | -2.1% (inactive) | -5.76% (inactive) | 0.876% (inactive) | inactive | inactive |
| CCCCCCOCCOCCO | -12.5% (inactive) | inactive | -32.9% | inactive | inactive |  | -8.61% | inactive | inactive | -13.6% | 2.18% (inactive) |  | -0.48% (inactive) | 0.465% (inactive) | inactive | -7.8% (inactive) | -5.42% (inactive) | -1.74% (inactive) | inactive | inactive |
| O=c1n(CCO)c(=O)n(CCO)c(=O)n1CCO |  |  | 3.67% | inactive | inactive | inactive | -13.7% | inactive |  | -6.53% | 2.33% (inactive) | 3.11% (inactive) | 0.674% (inactive) | 0.0492% (inactive) |  | -11.6% (inactive) | -6.36% (inactive) | -0.84% (inactive) |  |  |
| CC(C)Nc1nc(N)nc(Cl)n1 | -6.58% (inactive) and -7.33% (inactive) | inactive | 2.88% and -10.4% | inactive | inactive | inactive | 2.38% and -17.2% | inactive | inactive | -2.6% and -6.07% | -9.99% (inactive) and -17.3% (inactive) | -1.43% (inactive) and -0.514% (inactive) | 1.51% (inactive) and -1.55% (inactive) | -0.394% (inactive) and -2.37% (inactive) | inactive |  | -6.34% (inactive) and -4.35% (inactive) | 4.66% (inactive) and -2.32% (inactive) | inactive | inactive |

Reference: PubChem BioAssay (NCATS)
